In PubChem BioAssay AID1117319 (Southern Research Institute, 2015):
In all, about 260,000 compounds went through this assay and about 1,500 (0.58%) were called active. About 5% were inconclusive and are not listed.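 How the source made its calls: active means inhibition above a set limit at one or more doses, reproduced on every date tested; inconclusive means results disagree between test dates, or hit never tested in dose response; inactive means the rest.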 These entries were drawn from the full list. Results with a measured potency or affinity are listed apart.

target: Virion infectivity factor (Human immunodeficiency virus type 1 group M subtype B (isolate BH10)) + Virion infectivity factor (Human immunodeficiency virus type 1 group M subtype B (isolate BRU/LAI)) + Virion infectivity factor (Human immunodeficiency virus type 1 group M subtype B (isolate PCV12)) + Virion infectivity factor (Human immunodeficiency virus type 1 group M subtype B (isolate HXB2)) + DNA dC->dU-editing enzyme APOBEC-3G (Homo sapiens) (UniProt P69720+P69721+P69722+P69723+Q9HC16); test: HIV-1 Vif–A3G interaction blockers – biochemical, TR-FRET, GST-Vif 1-94, biotin-A3G peptide, dose response retest, primary screen (AID 1117319); details: TR-FRET GST-Vif / biotin-A3G peptide binding; hits give high values;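 further: Vif residues 1-94 fused to GST binding biotinylated APOBEC3G peptide 110-148; 0% = full assay without inhibitor and 100% = GST in place of GST-Vif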

inhibition, inactive:
CC(NC(=O)c1ccc(Cn2cc([N+](=O)[O-])cn2)cc1)c1ccccc1 (configuration not stated) -7.96%, O=C1C(Cl)=C(N2CCOCC2)C(=O)N1c1ccc(Br)cc1 12.4%, O=C1C(Cl)=C(N2CCCCCC2)C(=O)N1c1ccccc1 4.82%, CCOc1ccccc1C(=O)NC(C(=O)OCC(=O)NNC(=O)c1cccs1)C(C)C (configuration not stated) -2.67%, Cc1cc(NN)nc2ccc(Cl)cc12 21%, O=C(Cc1csc(Nc2nc(=S)[nH]c3ccccc23)n1)NCc1ccc(Cl)cc1 3.88%, Cc1cc(SCc2ccc(C(F)(F)F)cc2)nc(=O)[nH]1 4.23%, Cc1cccc(-c2cc3nc4c(c(NCc5ccco5)n3n2)CCCC4)c1 3.78%, Clc1cccc(-c2cc3nc4c(c(NCc5ccco5)n3n2)CCCC4)c1 -4.82%, Brc1ccc(CSc2nnc(-c3ccco3)o2)cc1 -2.39%, c1coc(-c2nnc(SCc3cn4ccccc4n3)o2)c1 2.16%, COc1ccc(-c2c(C)n([O-])c(C)c(-c3ccccc3)[n+]2=O)cc1OC -6.67%, Cc1cccc(OCc2nnc(SCC(=O)Nc3ccc(C)c(Cl)c3)o2)c1 -12%, Cc1cc(C)cc(NC(=O)CN(C)CC(=O)N(CC(C)C)c2c(N)n(CC(C)C)c(=O)[nH]c2=O)c1 1.78%, COc1cc(-c2ccc(NC(C)=O)c(OC)c2)ccc1NC(C)=O 1.06%, O=C(O)c1ccccc1Nc1ccccc1C(=O)O 5.44%, CCOc1cc(-n2nc(C)c(C#N)c2N)nc(SC)n1 -1.98%, COc1cccc(/C=C2\CCCCC2=O)c1 8.63%, CC(NC(=O)C12CC3CC(C1)CC(n1cncn1)(C3)C2)C12CC3CC(CC(C3)C1)C2 (configuration not stated) -7.08%, O=C(COC(=O)CCC(=O)N1CCOCC1)Nc1ccc(Br)cc1Br 3.75%, O=C(C1CCCN1S(=O)(=O)c1ccc(Cl)cc1)N1CCCCC1 (configuration not stated) -2.58%, O=C(O)c1ccc(N2CCCCC2)cc1 8.04%, Nc1ccc(N2CCN(c3ccc(Cl)c(Cl)c3)CC2)cc1 22.2%, CN1CCN(c2ccc(C(=O)c3ccc(F)cc3)cc2)CC1 -7.54%, O=Cc1ccc(N2CCCCC2)cc1 -6%, CCn1c(SCC(=O)NC2CC2)nnc1-c1ccccc1 -1.91%, COc1ccc(CNC(=O)c2ccccc2NS(C)(=O)=O)cc1 1.78%
